Our source for the log2 fold change values is the supplement of paper PMC10849652.

Targets with a hit are over-represented here; the source holds about 8,800 in all. About 0.5% of all pairs of compound and target were hits. A number with no mark means an inactive call.

Assay in all cases: log2 fold change, soluble protein after heating vs DMSO (PISA); higher = thermal stabilisation; K562 lysate, 10 uM; active = over 0.2 and 3.5 SD of the protein, either way, in both replicates (recomputed)
Compound in experiment [1]: NCC(=O)Nc1ccc(-n2nc(C(F)(F)F)cc2-c2ccc3c(ccc4ccccc43)c2)cc1
The procedure, abridged: (§1)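 Quantification was by TMTpro 16plex LC-MS/MS with equalised channel sums, applied to the supernatant after 21,000xg for 90 min. Samples were crude K562 extract at 1 mg/mL protein in PBS pH 7.4 with 1 mM MgCl2, treated with 10 μM compound for 30 min, heated for 3 min across 48°C-58°C, pooled and brought to 0.5% NP-40 at 4°C. Values are log-two fold changes in thermal stability relative to solvent controls, from duplicates.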

Compound in experiment [2]: O=C1NC(=O)C(c2cnc3ccccn23)=C1c1cn2c3c(cc(F)cc13)CN(C(=O)N1CCCCC1)CC2
The procedure, abridged:
as §1

Compound in a further experiment: c1cn2cc(-c3ccc4cn[nH]c4c3)nc(Nc3ccc(N4CCOCC4)cc3)c2n1 [entospletinib]
The method, boiled down: as §1

Compound in the next experiment: O=C(CCCCCCC(=O)Nc1ccccc1)NO [vorinostat]
The method, boiled down: as §1

Compound in another experiment: O=C(O)c1ccc2c(c1)nc(Nc1cccc(Cl)c1)c1ccncc12 [silmitasertib]
The method, boiled down: as §1

Chain of UniProt Q71SY5 (Q71SY5 whole entry, looked up): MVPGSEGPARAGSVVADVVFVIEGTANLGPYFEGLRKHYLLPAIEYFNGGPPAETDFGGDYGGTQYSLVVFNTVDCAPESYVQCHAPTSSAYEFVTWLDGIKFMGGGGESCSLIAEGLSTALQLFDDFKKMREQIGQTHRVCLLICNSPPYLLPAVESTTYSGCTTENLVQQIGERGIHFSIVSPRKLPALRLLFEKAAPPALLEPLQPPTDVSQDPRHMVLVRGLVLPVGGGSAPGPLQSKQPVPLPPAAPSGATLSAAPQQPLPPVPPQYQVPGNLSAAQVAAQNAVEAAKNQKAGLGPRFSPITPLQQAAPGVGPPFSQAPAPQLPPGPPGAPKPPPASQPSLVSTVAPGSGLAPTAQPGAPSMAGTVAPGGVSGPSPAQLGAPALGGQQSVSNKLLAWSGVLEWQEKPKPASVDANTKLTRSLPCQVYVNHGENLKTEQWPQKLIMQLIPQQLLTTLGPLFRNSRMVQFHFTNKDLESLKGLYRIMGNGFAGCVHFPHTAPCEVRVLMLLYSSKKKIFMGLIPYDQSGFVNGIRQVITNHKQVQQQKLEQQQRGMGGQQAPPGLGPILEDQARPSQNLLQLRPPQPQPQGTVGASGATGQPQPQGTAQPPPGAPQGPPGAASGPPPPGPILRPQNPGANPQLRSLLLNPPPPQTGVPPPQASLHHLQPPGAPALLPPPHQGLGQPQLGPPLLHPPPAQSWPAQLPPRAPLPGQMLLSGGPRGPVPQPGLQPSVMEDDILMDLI
Chain of UniProt Q9H204 (Q9H204 whole entry, looked up): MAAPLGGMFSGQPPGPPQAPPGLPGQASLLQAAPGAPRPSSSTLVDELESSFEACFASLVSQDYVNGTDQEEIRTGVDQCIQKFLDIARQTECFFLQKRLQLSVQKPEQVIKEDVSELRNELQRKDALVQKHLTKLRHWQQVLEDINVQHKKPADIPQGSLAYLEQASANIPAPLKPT
Chain of UniProt Q9BPZ7 (Q9BPZ7 whole entry, looked up): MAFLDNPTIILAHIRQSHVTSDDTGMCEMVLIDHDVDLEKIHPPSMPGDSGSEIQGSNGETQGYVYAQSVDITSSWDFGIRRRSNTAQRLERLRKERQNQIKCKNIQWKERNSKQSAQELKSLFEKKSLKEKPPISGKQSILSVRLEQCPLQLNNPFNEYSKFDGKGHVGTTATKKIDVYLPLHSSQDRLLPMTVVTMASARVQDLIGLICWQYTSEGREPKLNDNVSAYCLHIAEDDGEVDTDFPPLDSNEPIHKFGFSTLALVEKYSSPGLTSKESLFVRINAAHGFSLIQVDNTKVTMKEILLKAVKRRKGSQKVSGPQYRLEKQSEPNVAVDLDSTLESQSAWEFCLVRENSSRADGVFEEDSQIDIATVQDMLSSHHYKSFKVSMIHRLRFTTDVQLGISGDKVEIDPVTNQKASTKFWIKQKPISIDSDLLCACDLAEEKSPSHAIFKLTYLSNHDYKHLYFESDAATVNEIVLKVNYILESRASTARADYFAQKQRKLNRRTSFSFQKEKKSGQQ
Chain of UniProt Q9H9A6 (Q9H9A6 whole entry, looked up): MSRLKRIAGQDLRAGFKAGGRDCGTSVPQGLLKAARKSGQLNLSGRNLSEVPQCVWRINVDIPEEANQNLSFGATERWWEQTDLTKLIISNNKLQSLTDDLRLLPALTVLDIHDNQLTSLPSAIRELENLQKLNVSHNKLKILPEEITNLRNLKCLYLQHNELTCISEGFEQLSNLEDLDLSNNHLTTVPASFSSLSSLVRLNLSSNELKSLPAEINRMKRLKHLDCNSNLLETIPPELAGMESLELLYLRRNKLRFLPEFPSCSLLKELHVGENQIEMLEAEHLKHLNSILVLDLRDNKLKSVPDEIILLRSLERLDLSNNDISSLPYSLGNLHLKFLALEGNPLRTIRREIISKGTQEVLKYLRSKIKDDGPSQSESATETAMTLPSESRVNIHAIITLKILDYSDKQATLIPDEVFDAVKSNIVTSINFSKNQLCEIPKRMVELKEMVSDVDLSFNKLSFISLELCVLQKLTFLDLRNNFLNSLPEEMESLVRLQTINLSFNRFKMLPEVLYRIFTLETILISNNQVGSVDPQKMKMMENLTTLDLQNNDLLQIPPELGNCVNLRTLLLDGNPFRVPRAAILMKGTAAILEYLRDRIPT
Chain of UniProt Q96NW7 (Q96NW7 whole entry, looked up): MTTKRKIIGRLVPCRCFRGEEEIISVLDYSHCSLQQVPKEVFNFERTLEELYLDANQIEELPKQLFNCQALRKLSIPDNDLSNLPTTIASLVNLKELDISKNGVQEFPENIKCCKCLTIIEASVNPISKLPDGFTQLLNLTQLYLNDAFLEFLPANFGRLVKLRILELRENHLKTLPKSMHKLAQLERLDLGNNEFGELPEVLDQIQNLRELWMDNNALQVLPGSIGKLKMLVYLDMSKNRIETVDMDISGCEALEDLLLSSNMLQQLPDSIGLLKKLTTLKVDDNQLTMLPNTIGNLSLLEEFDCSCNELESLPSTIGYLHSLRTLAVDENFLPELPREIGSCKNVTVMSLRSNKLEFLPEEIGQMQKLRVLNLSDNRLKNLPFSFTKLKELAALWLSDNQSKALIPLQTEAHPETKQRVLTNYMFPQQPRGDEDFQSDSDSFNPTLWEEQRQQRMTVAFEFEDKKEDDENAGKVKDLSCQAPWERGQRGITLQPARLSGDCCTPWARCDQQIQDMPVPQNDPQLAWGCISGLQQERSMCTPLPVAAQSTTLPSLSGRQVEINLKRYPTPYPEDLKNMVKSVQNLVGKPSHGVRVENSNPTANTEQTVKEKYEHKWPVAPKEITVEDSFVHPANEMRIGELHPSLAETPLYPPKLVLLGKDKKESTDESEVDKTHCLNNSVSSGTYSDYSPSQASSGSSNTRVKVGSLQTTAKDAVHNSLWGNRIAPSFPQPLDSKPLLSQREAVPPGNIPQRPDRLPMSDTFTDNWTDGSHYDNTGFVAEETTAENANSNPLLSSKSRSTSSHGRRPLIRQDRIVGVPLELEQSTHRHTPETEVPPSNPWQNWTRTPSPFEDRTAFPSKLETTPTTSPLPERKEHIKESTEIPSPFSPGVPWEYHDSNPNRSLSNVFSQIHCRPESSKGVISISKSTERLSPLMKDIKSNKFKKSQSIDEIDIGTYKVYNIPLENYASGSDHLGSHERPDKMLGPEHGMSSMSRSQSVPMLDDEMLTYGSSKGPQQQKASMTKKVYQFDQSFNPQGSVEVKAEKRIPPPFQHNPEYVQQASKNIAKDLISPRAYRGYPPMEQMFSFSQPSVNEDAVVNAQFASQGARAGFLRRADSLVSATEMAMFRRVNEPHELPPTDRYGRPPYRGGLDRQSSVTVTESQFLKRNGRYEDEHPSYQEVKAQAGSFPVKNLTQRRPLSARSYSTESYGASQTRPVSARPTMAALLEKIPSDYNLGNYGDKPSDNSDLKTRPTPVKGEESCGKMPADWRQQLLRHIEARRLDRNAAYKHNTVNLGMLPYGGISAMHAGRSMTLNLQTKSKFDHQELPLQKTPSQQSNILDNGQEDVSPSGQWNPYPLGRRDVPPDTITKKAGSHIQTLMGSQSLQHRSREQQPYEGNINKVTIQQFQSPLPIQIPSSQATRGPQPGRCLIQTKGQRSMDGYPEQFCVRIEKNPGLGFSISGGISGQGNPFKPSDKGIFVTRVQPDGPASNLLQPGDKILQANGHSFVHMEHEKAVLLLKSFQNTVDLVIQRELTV
Chain of UniProt Q8IW41 (Q8IW41 whole entry, looked up): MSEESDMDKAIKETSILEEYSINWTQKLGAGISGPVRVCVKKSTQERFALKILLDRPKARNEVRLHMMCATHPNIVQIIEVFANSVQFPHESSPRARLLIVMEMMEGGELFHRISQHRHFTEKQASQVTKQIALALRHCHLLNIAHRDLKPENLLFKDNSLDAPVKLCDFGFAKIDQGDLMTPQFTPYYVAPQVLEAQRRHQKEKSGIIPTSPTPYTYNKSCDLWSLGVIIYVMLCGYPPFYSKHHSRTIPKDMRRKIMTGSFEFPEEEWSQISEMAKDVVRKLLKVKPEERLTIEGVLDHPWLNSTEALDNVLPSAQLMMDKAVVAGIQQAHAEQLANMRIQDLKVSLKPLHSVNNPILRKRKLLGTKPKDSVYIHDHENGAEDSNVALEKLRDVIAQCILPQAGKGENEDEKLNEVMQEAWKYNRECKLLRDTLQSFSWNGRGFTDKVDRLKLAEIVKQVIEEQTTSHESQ
Chain of UniProt Q8WXB1 (Q8WXB1 whole entry, looked up): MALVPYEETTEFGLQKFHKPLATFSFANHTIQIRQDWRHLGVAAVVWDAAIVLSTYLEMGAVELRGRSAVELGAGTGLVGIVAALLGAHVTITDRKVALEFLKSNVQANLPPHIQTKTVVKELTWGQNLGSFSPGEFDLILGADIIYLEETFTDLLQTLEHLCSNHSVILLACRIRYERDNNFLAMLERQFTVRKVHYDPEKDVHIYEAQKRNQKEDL
Chain of UniProt P27448 (P27448 whole entry, looked up): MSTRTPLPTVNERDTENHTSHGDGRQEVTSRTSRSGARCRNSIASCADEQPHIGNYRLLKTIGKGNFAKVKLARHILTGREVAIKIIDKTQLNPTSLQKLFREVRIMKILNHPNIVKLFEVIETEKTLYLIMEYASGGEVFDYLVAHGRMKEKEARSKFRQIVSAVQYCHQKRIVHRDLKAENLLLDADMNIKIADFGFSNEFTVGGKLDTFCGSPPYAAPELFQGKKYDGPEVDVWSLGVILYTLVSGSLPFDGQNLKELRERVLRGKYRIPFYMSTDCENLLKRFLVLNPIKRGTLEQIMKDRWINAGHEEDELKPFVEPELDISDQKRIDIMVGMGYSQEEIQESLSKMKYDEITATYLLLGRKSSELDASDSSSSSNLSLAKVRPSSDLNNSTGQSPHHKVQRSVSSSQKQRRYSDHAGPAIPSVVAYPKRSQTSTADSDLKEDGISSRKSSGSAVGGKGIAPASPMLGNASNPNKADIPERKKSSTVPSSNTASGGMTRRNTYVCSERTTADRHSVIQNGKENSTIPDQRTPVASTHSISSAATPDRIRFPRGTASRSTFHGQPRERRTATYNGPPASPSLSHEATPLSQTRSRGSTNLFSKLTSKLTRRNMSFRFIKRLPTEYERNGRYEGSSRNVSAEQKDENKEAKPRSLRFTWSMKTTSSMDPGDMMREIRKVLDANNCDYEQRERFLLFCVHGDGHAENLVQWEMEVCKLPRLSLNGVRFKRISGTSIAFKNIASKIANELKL

On to LRRC9 (UniProt Q6ZRR7), for which the log2 fold change in experiment [1] was 0.106; in experiment [2] it was -0.034; with entospletinib, 0.011.
On to MAPKAPK5 (UniProt Q8IW41), for which the log2 fold change in experiment [1] was -0.012; with vorinostat, 0.07; with silmitasertib, 0.002; in experiment [2], 0.052; with entospletinib it was 0.028.
As to MRPL22 (UniProt Q9NWU5), the log2 fold change in the experiment with vorinostat was -0.687 (active); with silmitasertib, 0.001; in experiment [2], -0.007.
For the target KRAS isoform 2 (UniProt P01116), the log2 fold change with vorinostat is 0.068; with silmitasertib it was -0.015; in experiment [2], -0.045; in the experiment with entospletinib, -0.129.
LRRC7 (UniProt Q96NW7): the log2 fold change in experiment [1] is -0.097; in experiment [2], -0.012; with entospletinib it was -0.108.
Regarding MME (UniProt P08473), the values for the log2 fold change (with vorinostat; with silmitasertib; in experiment [2]) were 0.096, -0.033 and -0.038, respectively.
MECR (UniProt Q9BV79): the log2 fold change in experiment [1] was -0.037; with vorinostat, -0.268 (active); with silmitasertib, 0.009; in experiment [2], -0.016; with entospletinib, 0.011.
Take MAP3K6 (UniProt O95382): the results for the log2 fold change (in experiment [1]; in the experiment with entospletinib) were -0.088 and -0.043, respectively.
As to METTL21A (UniProt Q8WXB1), the figures for the log2 fold change (with vorinostat; in the experiment with silmitasertib; in experiment [2]) were 0.07, -0.016 and -0.013, respectively.
Consider MRPL30 isoform 2 (UniProt Q8TCC3), for which the log2 fold change was 0.041 in the experiment with vorinostat, -0.023 with silmitasertib, -0.012 in experiment [2] and -0.046 with entospletinib.
On to LRRC40 (UniProt Q9H9A6), for which the log2 fold change in experiment [1] was -0.005; in the experiment with vorinostat, -0.315 (active); in the experiment with silmitasertib, 0.027; in experiment [2] it was -0.043; with entospletinib, 0.02.
As to MAPKAP1 (UniProt Q9BPZ7), the log2 fold change with vorinostat was -0.111; with silmitasertib it was 0.187; in experiment [2], -0.018; with entospletinib, -0.157.
On to MAN2B2 (UniProt Q9Y2E5), for which the log2 fold change with vorinostat is 0.117; with silmitasertib, -0.014; in experiment [2], -0.005; with entospletinib, 0.019.
For LEPROT (UniProt O15243) the same measures were -0.641 (active), 0.167, -0.007 and 0.115.
For the target MED28 (UniProt Q9H204), the log2 fold change is -0.219 with vorinostat, 0.003 with silmitasertib and 0.09 in experiment [2].
For MED25 isoform 3 (UniProt Q71SY5), the log2 fold change with vorinostat was -0.294 (active); with silmitasertib it was 0.021; in experiment [2], 0.024; with entospletinib, 0.127.
Regarding MARK3 (UniProt P27448), the log2 fold change in experiment [1] was -0.035; with vorinostat it was -0.069; with silmitasertib, 0.445 (active); in experiment [2] it was 0.035; with entospletinib it was 0.036.
